PubChem BioAssay
Active and inactive are the calls of the source.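 The calls were made as follows, unless noted: active = response below a set limit, under 55% cells CD8-positive and vesicle-bound, and CD8 cells' 90th-percentile brightness under 279; inactive = the rest.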

How the values were obtained:
[1] = inhibitors of CD8+ T cell-vesicle binding, pilot screen, LFA-1/ICAM-1 modulator project, MLPCN validation set, flow cytometry (AID 2523); details: 2C mouse CD8+ T cells, at 7 µM, stronger effect = lower value; double positive events: measured here: CD8+/vesicle+ event percentage;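 as to vesicle binding response: mean PE anti-B7-1 fluorescence of CD8+ cells relative to row control; 100% = QL9-loaded vesicles with DMSO vehicle in the same plate row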
[2] = molecular target: Integrin beta-1 (Homo sapiens) + Integrin alpha-4 (Homo sapiens) (UniProt P13612+P05556); experiment: inhibition of HUTS-21 binding to VLA-4, pilot screen, VLA-4 allosteric modulator project, U937 cells, HUTS-21 mAb, flow cytometry, validation set (AID 2674;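 active = inhibition above 50%, about 3 SD of the validation set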;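 also: antibody binding induced by the VLA-4 ligand LDV present at three times its Kd; 0% = LDV ligand with antibody and no compound and 100% = antibody without LDV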); details: HUTS-21 LIBS mAb binding, at 6.7 µM, stronger effect = higher value, binding induced by LDV ligand
Integrin beta-1 (Homo sapiens) + Integrin alpha-4 (Homo sapiens), sequence (P05556 whole entry, looked up): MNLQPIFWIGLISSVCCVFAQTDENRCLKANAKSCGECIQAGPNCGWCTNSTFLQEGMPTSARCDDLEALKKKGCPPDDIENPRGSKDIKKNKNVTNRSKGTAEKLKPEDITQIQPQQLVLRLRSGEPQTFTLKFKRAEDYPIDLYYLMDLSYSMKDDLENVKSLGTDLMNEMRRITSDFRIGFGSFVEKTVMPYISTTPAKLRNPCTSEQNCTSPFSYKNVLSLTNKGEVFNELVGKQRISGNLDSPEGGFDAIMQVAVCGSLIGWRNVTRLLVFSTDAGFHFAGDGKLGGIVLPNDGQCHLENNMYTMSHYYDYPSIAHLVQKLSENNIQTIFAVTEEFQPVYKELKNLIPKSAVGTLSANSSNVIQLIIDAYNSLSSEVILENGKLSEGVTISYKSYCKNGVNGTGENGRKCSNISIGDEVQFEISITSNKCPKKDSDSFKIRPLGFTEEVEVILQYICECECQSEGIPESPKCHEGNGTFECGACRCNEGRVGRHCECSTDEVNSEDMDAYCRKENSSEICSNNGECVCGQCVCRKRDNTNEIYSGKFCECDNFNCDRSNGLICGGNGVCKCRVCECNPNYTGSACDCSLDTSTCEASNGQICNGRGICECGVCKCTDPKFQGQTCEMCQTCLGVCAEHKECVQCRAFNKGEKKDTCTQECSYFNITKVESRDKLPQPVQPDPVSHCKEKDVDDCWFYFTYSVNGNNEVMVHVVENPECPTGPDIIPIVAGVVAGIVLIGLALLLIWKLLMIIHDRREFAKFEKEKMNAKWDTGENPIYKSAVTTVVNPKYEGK
Integrin beta-1 (Homo sapiens) + Integrin alpha-4 (Homo sapiens), sequence (P13612 whole entry, looked up): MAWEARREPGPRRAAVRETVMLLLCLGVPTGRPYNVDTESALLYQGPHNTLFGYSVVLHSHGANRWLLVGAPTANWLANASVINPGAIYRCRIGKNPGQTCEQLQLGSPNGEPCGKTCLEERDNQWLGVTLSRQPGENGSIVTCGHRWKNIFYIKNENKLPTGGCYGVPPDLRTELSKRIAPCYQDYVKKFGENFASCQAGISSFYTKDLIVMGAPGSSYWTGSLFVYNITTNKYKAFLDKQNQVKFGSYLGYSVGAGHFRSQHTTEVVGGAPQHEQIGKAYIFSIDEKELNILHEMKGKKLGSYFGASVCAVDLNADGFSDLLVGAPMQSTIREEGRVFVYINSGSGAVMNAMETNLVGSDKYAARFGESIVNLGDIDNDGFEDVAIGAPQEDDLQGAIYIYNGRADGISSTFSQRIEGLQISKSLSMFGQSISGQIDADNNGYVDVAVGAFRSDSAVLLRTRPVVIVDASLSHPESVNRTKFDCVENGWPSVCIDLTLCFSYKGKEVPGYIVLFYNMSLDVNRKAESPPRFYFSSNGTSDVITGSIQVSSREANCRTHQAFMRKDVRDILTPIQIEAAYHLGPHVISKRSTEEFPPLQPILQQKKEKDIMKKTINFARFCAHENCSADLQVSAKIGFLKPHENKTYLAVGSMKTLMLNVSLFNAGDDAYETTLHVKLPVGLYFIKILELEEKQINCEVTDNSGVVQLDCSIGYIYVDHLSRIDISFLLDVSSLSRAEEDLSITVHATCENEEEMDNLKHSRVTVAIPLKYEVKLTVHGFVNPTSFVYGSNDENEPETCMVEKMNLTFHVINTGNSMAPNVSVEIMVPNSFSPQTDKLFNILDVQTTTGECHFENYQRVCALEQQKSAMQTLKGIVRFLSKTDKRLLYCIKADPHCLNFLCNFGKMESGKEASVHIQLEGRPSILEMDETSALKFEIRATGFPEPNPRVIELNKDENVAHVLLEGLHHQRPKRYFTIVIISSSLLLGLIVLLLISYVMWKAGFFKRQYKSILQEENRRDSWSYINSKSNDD

[3] = superoxide lowering in aged yeast cells, pilot screen, validation compound set (AID 2706;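 active = superoxide response below 65% of plate, a cut near 3 SD across the whole screen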;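 also: yeast exposed to compound for one week at 30 degrees C before staining; 100% = mean of all compound wells on the same plate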); details: S. cerevisiae aging, superoxide DHE fluorescence; at 10 µM, stronger effect = lower value
[4] = molecular target: Beta-adrenergic receptor kinase 1 (Homo sapiens) (UniProt P25098); experiment: GRK2 binders displacing RNA aptamer, biochemical, validation, human GRK2, bead flow cytometry (AID 488806;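 active = aptamer binding inhibition above 30%, about 3 SD of noise from non-fluorescent compounds; inactive = inhibition at or below 30%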); details: bead-bound GRK2, FAM-aptamer displacement, at 10 µM, stronger effect = higher value
Beta-adrenergic receptor kinase 1 (Homo sapiens), sequence (P25098 whole entry, looked up): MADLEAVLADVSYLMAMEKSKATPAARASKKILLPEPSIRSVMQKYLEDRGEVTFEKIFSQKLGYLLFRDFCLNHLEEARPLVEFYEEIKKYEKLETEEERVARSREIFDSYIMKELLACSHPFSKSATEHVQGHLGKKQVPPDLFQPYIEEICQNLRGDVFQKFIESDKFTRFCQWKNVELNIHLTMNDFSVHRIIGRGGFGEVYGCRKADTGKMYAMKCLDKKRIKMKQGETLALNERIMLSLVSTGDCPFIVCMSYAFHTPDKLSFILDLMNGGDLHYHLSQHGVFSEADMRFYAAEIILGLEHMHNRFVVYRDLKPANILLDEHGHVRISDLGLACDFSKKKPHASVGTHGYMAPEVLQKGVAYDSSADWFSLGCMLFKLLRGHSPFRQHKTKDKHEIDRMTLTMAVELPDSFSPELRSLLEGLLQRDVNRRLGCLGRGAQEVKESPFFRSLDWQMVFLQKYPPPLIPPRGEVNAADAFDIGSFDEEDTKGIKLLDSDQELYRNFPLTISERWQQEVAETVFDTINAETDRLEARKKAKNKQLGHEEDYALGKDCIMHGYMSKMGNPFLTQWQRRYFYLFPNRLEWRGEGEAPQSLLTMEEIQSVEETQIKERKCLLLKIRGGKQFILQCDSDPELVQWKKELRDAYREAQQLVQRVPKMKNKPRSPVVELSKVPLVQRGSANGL

[5] = molecular target: Beta-2 adrenergic receptor (Homo sapiens) (UniProt P07550); experiment: beta2AR agonists driving receptor internalization, pilot screen, cell-based, FAP fluorogen, flow cytometry, validation set (AID 504459;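 active = percent response above 42, roughly 3 SD of non-fluorescent test compounds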;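 also: agonist-driven loss of surface beta2AR via internalization measured by FAP dye flow cytometry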); details: Am2.2-beta2AR cells, FAP surface receptor flow cytometry; at 10 µM; stronger effect = higher value
Beta-2 adrenergic receptor (Homo sapiens), sequence (P07550 whole entry, looked up): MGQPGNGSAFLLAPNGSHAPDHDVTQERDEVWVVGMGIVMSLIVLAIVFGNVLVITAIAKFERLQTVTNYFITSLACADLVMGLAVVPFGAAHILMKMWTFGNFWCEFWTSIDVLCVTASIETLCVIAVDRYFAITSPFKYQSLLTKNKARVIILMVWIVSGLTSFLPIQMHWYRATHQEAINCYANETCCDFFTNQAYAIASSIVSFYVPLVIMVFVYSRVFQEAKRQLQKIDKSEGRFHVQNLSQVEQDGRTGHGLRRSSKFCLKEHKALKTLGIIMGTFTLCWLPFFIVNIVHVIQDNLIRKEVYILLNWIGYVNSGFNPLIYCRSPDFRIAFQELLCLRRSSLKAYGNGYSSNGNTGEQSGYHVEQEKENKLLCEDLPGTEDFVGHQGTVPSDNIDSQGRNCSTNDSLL

[6] = molecular target: AP-2 complex subunit beta (Homo sapiens) (UniProt P63010); experiment: inhibitors of arrestin peptide binding to AP2, pilot screen, biochemical, validation set, GST-AP2 beads, flow cytometry (AID 504541;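 active = inhibition above 54%, about 3 SD of non-fluorescent compounds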;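 also: AP2 carries R879A mutation and is captured from E. coli lysate; bead-bound FITC arrestin peptide fluorescence measuring arrestin peptide binding to AP2; 0% = DMSO wells and 100% = excess unlabeled arrestin peptide control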); details: FITC arrestin peptide, at 10 µM, stronger effect = higher value, AP2 beta2 appendage fragment, R879A mutant
AP-2 complex subunit beta (Homo sapiens), sequence (P63010 whole entry, looked up, the tested form may be a part, one chain of several): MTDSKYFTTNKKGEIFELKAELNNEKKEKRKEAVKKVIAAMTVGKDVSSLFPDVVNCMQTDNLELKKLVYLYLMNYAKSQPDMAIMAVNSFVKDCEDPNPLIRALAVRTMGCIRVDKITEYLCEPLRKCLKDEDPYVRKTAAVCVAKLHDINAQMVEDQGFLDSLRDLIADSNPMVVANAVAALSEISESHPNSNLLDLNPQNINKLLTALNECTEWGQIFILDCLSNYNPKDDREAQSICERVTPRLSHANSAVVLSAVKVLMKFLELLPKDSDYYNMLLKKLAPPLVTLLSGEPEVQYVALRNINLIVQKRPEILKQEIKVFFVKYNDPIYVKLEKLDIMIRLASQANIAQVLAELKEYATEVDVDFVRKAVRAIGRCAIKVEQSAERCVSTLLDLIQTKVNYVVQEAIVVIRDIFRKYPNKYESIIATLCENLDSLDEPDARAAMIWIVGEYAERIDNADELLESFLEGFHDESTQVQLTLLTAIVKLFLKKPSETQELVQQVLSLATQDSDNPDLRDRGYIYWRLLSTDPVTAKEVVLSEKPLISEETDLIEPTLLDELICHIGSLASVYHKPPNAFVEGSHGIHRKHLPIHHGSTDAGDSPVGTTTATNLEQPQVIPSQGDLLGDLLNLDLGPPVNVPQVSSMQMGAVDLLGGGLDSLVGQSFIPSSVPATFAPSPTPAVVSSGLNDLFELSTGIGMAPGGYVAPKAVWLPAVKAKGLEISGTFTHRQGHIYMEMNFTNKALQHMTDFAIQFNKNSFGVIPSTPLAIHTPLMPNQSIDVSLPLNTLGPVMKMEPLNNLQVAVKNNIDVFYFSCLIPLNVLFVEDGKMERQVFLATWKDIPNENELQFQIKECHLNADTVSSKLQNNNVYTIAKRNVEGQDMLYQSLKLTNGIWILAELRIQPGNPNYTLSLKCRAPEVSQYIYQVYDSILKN

[7] = yeast V-ATPase proton transport modulators, S. cerevisiae, pHLuorin, HTS validation (AID 504600; in the data active = response above about 15%;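 also: plate controls were DMSO for no effect and reference compound for full effect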); details: S. cerevisiae pHLuorin cytosolic pH, at 10 µM, stronger effect = higher value
[8] = tested on: anti-desmoglein-3 scFv antibody binding to human DSG3; experiment: inhibitors of anti-DSG3 scFv binding to DSG3, pilot screen, biochemical, validation compound set, bead-based, flow cytometry (AID 588368;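 active = binding below the plate cutoff, the plate median minus 3 SD, with a reading above zero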;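 also: signal is the median channel fluorescence of bead-bound GFP antibody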); details: Protein G beads, DSG3-Fc, scFv-GFP binding, at 10 µM, stronger effect = lower value
[9] = inhibitors of fungal efflux pumps CDR1, CDR2, MDR1, pilot screen, validation compound set, multiplex, phenotypic (AID 588506;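 active = efflux inhibition above 0.42, the validation set average plus 4 SD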;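 also: Nile Red retained in cells so higher fluorescence means more efflux inhibition; 0 = negative control wells and 1 = enniatin B 25 µM full block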); details: S. cerevisiae pump-expressing triplex, Nile Red efflux flow cytometry; at 10 µM; stronger effect = higher value; the pumps come from Candida albicans
[10] = molecular target: ATP-binding cassette sub-family B member 6 (Homo sapiens) (UniProt Q9NP58); experiment: ABCB6 transporter inhibitors, pilot screen, K562-ABCB6 cells, flow cytometry, validation set (AID 588550;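 active = inhibition above the screen-wide mean plus 3 SD, about 51%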;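 also: 0% = DMSO wells and 100% = benzethonium chloride 70 µM positive control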); details: K562-ABCB6 porphyrin accumulation, 1 h, at 10 µM, stronger effect = higher value
ATP-binding cassette sub-family B member 6 (Homo sapiens), sequence (Q9NP58 whole entry, looked up): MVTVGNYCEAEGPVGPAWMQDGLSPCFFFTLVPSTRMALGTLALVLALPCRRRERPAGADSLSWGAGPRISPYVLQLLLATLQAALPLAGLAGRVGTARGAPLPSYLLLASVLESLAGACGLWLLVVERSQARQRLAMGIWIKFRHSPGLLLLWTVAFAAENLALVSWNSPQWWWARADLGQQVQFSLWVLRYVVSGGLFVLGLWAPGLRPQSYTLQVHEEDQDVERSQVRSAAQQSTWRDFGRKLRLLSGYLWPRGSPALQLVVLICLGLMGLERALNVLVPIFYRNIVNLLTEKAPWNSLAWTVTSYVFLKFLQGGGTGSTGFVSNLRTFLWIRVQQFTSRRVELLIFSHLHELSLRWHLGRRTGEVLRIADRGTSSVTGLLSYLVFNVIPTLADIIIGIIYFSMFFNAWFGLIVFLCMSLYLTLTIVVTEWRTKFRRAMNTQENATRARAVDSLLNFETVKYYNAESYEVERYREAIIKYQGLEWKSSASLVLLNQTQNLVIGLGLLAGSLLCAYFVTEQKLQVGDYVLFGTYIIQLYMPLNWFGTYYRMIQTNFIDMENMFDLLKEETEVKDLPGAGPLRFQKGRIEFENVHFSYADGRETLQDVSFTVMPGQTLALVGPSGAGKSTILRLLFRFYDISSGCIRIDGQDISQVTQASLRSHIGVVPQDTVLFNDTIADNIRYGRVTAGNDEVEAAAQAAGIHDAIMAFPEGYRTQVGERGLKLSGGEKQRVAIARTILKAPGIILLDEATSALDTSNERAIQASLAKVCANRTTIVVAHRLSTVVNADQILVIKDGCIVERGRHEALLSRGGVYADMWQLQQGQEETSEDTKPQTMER

[11] = promoters of myeloid differentiation in arrested cells, primary screen, cell-based, GFP/MAC1 double positive, flow cytometry, validation set (AID 588685;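 active = differentiation response of at least 50%, scaled between solvent and reference control, from cells with both markers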;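 also: compound exposure lasts four days before antibody staining and flow analysis; 0% = DMSO wells and 100% = 5 µM fulvestrant positive control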); details: ER-HoxA9 marrow cells, stronger effect = higher value, normalized: vehicle 0, fulvestrant 100

CNc1nc(Nc2ccccc2)nc(OCC(F)(F)F)n1
inactive: vesicle binding response [1] 135% | inhibition [2] 6.95% | superoxide response (% of plate) [3] 98.2% | aptamer binding inhibition [4] -3% | response [5] -3.68% | inhibition [6] 44.3% | response [7] -7.15% | binding (% of control) [8] 101% | efflux inhibition (fraction of control) [9] -0.185 | inhibition [10] -3% | differentiation response [11] 4.2%
64.8%: double positive events [1]

CC(C)c1ccc2[nH]c3c(c2c1)CCCC3=O
inactive: vesicle binding response [1] 113% | inhibition [2] 4.27% | superoxide response (% of plate) [3] 97.7% | aptamer binding inhibition [4] 2% | response [5] 11.3% | inhibition [6] 0.1% | response [7] 1.31% | binding (% of control) [8] 102% | efflux inhibition (fraction of control) [9] 0.04 | inhibition [10] 27% | differentiation response [11] -1.65%
59.4%: double positive events [1]

COc1ccc(N2C(=O)C3CCCN3C2=O)cc1 (centres undefined)
inactive: vesicle binding response [1] 146% | inhibition [2] -1.79% | superoxide response (% of plate) [3] 98.7% | aptamer binding inhibition [4] -1% | response [5] 7.47% | inhibition [6] 9.15% | response [7] 1.78% | binding (% of control) [8] 102% | efflux inhibition (fraction of control) [9] 0.12 | inhibition [10] 7% | differentiation response [11] 2.4%
61.6%: double positive events [1]

Cc1cccc(N2C(=O)C3C(c4ccccc4)OC4(C(=O)c5ccccc5C4=O)C3C2=O)c1 (centres undefined)
inactive: vesicle binding response [1] 143% | inhibition [2] -5.89% | superoxide response (% of plate) [3] 110% | aptamer binding inhibition [4] 3% | response [5] 1.5% | inhibition [6] 6.34% | response [7] -0.37% | binding (% of control) [8] 104% | efflux inhibition (fraction of control) [9] 0.33 | inhibition [10] 5% | differentiation response [11] -12%
56.8%: double positive events [1]

CNCCc1ccccn1
inactive: vesicle binding response [1] 212% | inhibition [2] 15.1% | superoxide response (% of plate) [3] 122% | aptamer binding inhibition [4] -6% | response [5] -19.8% | inhibition [6] -12.3% | response [7] -10.1% | binding (% of control) [8] 100% | efflux inhibition (fraction of control) [9] 0 | inhibition [10] 1% | differentiation response [11] 2.89%
60%: double positive events [1]

CC(=O)O[C@]1(C(C)=O)CC[C@H]2[C@@H]3C=C(C)C4=CC(=O)CC[C@]4(C)[C@H]3CC[C@@]21C
inactive: vesicle binding response [1] 252% | inhibition [2] -0.27% | superoxide response (% of plate) [3] 95.9% | aptamer binding inhibition [4] 3% | response [5] -24.4% | inhibition [6] 1.74% | response [7] -0.81% | binding (% of control) [8] 101% | efflux inhibition (fraction of control) [9] 0.29 | inhibition [10] -2% | differentiation response [11] 7.82%
65.3%: double positive events [1]

COc1ccccc1C(=O)N=C1NC(=O)CC2C(=O)NCCN12 (centres undefined)
63.2%: double positive events [1]
inactive: vesicle binding response [1] 245% | inhibition [2] 6.4% | superoxide response (% of plate) [3] 100% | aptamer binding inhibition [4] 0% | response [5] -0.52% | inhibition [6] 0.24% | response [7] -0.05% | binding (% of control) [8] 103% | efflux inhibition (fraction of control) [9] 0.08 | inhibition [10] 9% | differentiation response [11] -8.8%

COc1ccccc1C(CC(=O)Nc1ccccc1C)c1ccc(OC(C)C)cc1 (centres undefined)
63.5%: double positive events [1]
inactive: vesicle binding response [1] 263% | inhibition [2] 9.95% | superoxide response (% of plate) [3] 92.7% | aptamer binding inhibition [4] 4% | response [5] -15% | inhibition [6] -4.43% | response [7] -5.65% | binding (% of control) [8] 105% | inhibition [10] 0% | differentiation response [11] -1.05%
active: efflux inhibition (fraction of control) [9] 0.54

CCCCC[C@H](O)/C=C/[C@@H]1[C@@H](C/C=C\CCCC(=O)O)[C@@H](O)C[C@H]1O
60.4%: double positive events [1]
inactive: vesicle binding response [1] 106% | inhibition [2] -49.3% | superoxide response (% of plate) [3] 96.5% | aptamer binding inhibition [4] 1% | response [5] -3.9% | inhibition [6] -12.4% | response [7] -1.19% | binding (% of control) [8] 98.8% | efflux inhibition (fraction of control) [9] 0.045 | inhibition [10] 1% | differentiation response [11] -11.9%

Fc1cccc(Cc2noc(CN3CCN(c4cnccn4)CC3)n2)c1
56.6%: double positive events [1]
inactive: vesicle binding response [1] 45.8% | inhibition [2] -3.57% | superoxide response (% of plate) [3] 108% | aptamer binding inhibition [4] -1% | response [5] -4.45% | response [7] -3.37% | binding (% of control) [8] 97.4% | efflux inhibition (fraction of control) [9] 0.11 | inhibition [10] 0% | differentiation response [11] 41.3%
active: inhibition [6] 56.4%

Cc1nc2ccccc2c(=O)n1N
inactive: vesicle binding response [1] 160% | inhibition [2] 5.03% | superoxide response (% of plate) [3] 95.7% | aptamer binding inhibition [4] -1% | response [5] -0.52% | inhibition [6] -8.13% | response [7] -5.43% | binding (% of control) [8] 106% | efflux inhibition (fraction of control) [9] 0.15 | inhibition [10] 6%
64.8%: double positive events [1]
active: differentiation response [11] 58.4%

CC(=O)O[C@H]1CC[C@H]2[C@@H]3CCc4cc(O)ccc4[C@H]3CC[C@]12C
inactive: vesicle binding response [1] 234% | inhibition [2] 15.9% | superoxide response (% of plate) [3] 80.4% | aptamer binding inhibition [4] 1% | response [5] -33% | inhibition [6] 6.38% | response [7] 2.35% | binding (% of control) [8] 101% | efflux inhibition (fraction of control) [9] 0.21 | inhibition [10] 5% | differentiation response [11] -1.05%
58.2%: double positive events [1]

C=C(CC)C(=O)c1ccc(OCC(=O)O)c(Cl)c1Cl
inactive: vesicle binding response [1] 105% | inhibition [2] -4.21% | superoxide response (% of plate) [3] 98.5% | aptamer binding inhibition [4] 2% | response [5] 14.6% | inhibition [6] -9.01% | response [7] 1.56% | binding (% of control) [8] 108% | efflux inhibition (fraction of control) [9] -0.38 | inhibition [10] -92% | differentiation response [11] 1.64%
52.1%: double positive events [1]

CCCC(=O)O[C@]1(C(=O)CO)CC[C@H]2[C@@H]3CCC4=CC(=O)CC[C@]4(C)[C@H]3[C@@H](O)C[C@@]21C
56.4%: double positive events [1]
inactive: vesicle binding response [1] 901% | inhibition [2] -8.75% | superoxide response (% of plate) [3] 105% | aptamer binding inhibition [4] -3% | response [5] -0.28% | inhibition [6] 14.7% | response [7] -3.44% | binding (% of control) [8] 99.7% | efflux inhibition (fraction of control) [9] -0.2 | inhibition [10] 1% | differentiation response [11] -3.67%

OC(COCc1ccccc1)CN1CCN(Cc2ccc3c(c2)OCO3)CC1 (centres undefined)
inactive: vesicle binding response [1] 189% | inhibition [2] 7.76% | superoxide response (% of plate) [3] 110% | aptamer binding inhibition [4] 2% | response [5] 4.46% | inhibition [6] -4.35% | response [7] 4.61% | binding (% of control) [8] 97.8% | efflux inhibition (fraction of control) [9] -0.21 | inhibition [10] 4% | differentiation response [11] 8.8%
59.4%: double positive events [1]

CC(=O)/C=C/c1ccc(C)o1
62.2%: double positive events [1]
inactive: vesicle binding response [1] 175% | inhibition [2] 5.03% | superoxide response (% of plate) [3] 95.6% | aptamer binding inhibition [4] -4% | response [5] 14.7% | inhibition [6] 15.9% | response [7] 0.22% | binding (% of control) [8] 102% | inhibition [10] 3% | differentiation response [11] 28%
active: efflux inhibition (fraction of control) [9] 0.51

COc1ccc(-c2cc(=O)oc3c(C)c(O)c(CN(C)C)cc23)cc1
inactive: vesicle binding response [1] 183% | inhibition [2] 9.63% | superoxide response (% of plate) [3] 96.8% | aptamer binding inhibition [4] 1% | response [5] -14.6% | inhibition [6] 2.69% | response [7] 5.58% | binding (% of control) [8] 98.3% | efflux inhibition (fraction of control) [9] 0.42 | inhibition [10] 0% | differentiation response [11] 2.74%
66%: double positive events [1]
